From publication PMC7862700, “An all-to-all approach to the identification of sequence-specific readers for epigenetic DNA modifications on cytosine” come the findings set out here.

What all share (experiment): DAPPL (digital affinity profiling via proximity ligation, sequencing); 10 mM Tris-HCl pH 7.5, 50 mM NaCl, 1 mM DTT, 4% glycerol, room temperature, 30 min; GST-TFs on glutathione beads, 16-mer random dsDNA library, 0.1% formaldehyde crosslink after washing; high values mean tight binding
The target of one test is T1, FEV (Homo sapiens, UniProt Q99581 1-238).
T1 sequence: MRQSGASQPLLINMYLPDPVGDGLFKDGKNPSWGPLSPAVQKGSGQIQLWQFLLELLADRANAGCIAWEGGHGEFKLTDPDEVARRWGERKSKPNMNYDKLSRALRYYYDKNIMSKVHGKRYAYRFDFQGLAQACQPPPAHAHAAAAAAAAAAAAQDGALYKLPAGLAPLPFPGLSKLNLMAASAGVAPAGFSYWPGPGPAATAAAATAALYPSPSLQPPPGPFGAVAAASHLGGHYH
As to conditions: protein: recombinant; tags: N-terminal GST; dsDNA, one strand shown. In outline:
(§1)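 Human transcription factors were made in yeast as GST fusions, captured on glutathione beads and barcoded with DNA. With a tag-only sample included, the pool was incubated with 200 nmole of a random double-stranded 16-mer DNA library in Tris/NaCl/DTT/glycerol buffer at room temperature for 30 min, then crosslinked with 0.1% formaldehyde after washing, ligated by proximity, amplified and sequenced. For binding signal, each hexamer's read frequency for a factor is divided by its frequency for the tag-only sample.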

A further test deals with ETV5 (Homo sapiens, UniProt P41161 1-510). As to conditions: protein: recombinant; tags: N-terminal GST; dsDNA, one strand shown. In outline: as §1
Another test addresses HSF1 (Homo sapiens, UniProt Q00613 1-529). Particulars: protein: recombinant; tags: N-terminal GST; chain copies: 3; dsDNA, one strand shown. In outline:
as §1

The next test addresses T2, SPIC (Homo sapiens, UniProt Q8N5J4 1-248).
T2 sequence: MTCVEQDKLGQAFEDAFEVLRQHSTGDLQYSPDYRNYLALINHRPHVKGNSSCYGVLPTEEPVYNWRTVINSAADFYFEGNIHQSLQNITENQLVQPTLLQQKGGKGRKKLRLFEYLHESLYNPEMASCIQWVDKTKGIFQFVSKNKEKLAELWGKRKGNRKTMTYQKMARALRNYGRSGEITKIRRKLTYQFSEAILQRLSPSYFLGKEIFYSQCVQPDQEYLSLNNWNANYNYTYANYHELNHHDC
Particulars: protein: recombinant; tags: N-terminal GST; dsDNA, one strand shown. In outline:
as §1

Another test has as its target ELF4 (Homo sapiens, UniProt Q99607 1-663). As to conditions: protein: recombinant; tags: N-terminal GST; dsDNA, one strand shown. Summed up:
as §1

Another test concerns the target T3, ELK4 (Homo sapiens, UniProt P28324-2 1-405).
T3 sequence: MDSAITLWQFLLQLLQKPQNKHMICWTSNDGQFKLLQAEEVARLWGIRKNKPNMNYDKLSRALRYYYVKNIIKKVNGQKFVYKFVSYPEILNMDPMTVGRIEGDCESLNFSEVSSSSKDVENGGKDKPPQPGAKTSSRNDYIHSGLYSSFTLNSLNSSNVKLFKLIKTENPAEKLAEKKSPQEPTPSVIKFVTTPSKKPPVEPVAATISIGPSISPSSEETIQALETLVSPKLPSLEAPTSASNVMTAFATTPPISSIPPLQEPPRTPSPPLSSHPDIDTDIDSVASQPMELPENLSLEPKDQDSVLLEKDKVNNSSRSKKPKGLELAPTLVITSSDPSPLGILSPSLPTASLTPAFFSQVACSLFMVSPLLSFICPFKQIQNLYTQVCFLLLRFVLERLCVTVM
As to conditions: protein: recombinant; tags: N-terminal GST; dsDNA, one strand shown. Summed up: as §1

A further test addresses T4, ETV2 (Homo sapiens, UniProt O00321 1-342).
T4 sequence: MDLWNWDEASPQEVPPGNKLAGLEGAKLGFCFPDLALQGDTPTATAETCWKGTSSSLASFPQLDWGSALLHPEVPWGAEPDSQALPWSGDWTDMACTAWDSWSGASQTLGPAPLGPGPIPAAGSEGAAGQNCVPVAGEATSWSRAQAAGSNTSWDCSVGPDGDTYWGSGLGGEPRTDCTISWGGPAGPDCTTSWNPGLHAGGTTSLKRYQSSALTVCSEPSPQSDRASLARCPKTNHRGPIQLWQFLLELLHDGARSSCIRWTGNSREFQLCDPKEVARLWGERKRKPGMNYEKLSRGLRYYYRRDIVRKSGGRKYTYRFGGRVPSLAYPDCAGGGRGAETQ
As to conditions: protein: recombinant; tags: N-terminal GST; dsDNA, one strand shown. Summed up:
as §1

A further test has as its target T5, ELF3 (Homo sapiens, UniProt P78545 1-371).
T5 sequence: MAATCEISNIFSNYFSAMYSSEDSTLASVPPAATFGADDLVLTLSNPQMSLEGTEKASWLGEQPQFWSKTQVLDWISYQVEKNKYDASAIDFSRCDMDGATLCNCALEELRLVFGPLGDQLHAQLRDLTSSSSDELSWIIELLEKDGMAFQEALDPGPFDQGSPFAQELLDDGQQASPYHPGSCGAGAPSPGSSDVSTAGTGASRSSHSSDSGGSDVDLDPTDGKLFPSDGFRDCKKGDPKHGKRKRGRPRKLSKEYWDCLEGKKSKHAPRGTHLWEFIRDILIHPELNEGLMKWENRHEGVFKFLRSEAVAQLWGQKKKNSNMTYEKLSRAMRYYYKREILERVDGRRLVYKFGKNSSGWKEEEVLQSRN
Particulars: protein: recombinant; tags: N-terminal GST; dsDNA, one strand shown. Summed up:
as §1

Another test addresses CRX (Homo sapiens, UniProt O43186 1-299). As to conditions: protein: recombinant; tags: N-terminal GST; dsDNA, one strand shown. Summed up:
as §1

Another test concerns the target ETV1 (Homo sapiens, UniProt P50549 1-477). As to conditions: protein: recombinant; tags: N-terminal GST; dsDNA, one strand shown. In outline:
as §1

The target in the next test is T6, ERF (Homo sapiens, UniProt P50548 1-548).
T6 sequence: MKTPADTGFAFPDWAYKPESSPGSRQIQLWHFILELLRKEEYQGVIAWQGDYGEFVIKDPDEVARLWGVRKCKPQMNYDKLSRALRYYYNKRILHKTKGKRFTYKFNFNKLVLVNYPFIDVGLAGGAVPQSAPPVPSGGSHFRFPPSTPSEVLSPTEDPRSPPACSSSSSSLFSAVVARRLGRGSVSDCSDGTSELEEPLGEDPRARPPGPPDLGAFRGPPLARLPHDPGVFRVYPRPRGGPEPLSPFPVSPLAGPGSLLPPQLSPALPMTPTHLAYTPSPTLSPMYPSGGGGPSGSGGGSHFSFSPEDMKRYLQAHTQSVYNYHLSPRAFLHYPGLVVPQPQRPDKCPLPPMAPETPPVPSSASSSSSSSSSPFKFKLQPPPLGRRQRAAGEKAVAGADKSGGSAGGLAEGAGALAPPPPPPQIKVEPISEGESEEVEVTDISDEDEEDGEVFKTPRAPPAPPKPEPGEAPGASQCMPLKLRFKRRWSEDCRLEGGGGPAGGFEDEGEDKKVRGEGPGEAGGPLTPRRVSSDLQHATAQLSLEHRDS
As to conditions: protein: recombinant; tags: N-terminal GST; dsDNA, one strand shown. Summed up:
as §1

The next test has as its target T7, ETV3L (Homo sapiens, UniProt Q6ZN32 1-361).
T7 sequence: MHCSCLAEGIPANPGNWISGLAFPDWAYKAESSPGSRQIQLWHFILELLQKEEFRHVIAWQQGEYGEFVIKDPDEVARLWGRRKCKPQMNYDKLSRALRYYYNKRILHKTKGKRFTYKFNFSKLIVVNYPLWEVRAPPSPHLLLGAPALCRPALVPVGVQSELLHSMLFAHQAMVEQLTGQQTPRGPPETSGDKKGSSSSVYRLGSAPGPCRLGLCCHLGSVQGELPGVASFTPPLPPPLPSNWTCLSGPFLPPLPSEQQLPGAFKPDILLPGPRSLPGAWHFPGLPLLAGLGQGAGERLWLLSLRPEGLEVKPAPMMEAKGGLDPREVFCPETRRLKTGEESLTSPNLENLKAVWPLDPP
As to conditions: protein: recombinant; tags: N-terminal GST; dsDNA, one strand shown. In outline: as §1

For another test, the target named is T8, ETS2 (Homo sapiens, UniProt P15036 1-469).
T8 sequence: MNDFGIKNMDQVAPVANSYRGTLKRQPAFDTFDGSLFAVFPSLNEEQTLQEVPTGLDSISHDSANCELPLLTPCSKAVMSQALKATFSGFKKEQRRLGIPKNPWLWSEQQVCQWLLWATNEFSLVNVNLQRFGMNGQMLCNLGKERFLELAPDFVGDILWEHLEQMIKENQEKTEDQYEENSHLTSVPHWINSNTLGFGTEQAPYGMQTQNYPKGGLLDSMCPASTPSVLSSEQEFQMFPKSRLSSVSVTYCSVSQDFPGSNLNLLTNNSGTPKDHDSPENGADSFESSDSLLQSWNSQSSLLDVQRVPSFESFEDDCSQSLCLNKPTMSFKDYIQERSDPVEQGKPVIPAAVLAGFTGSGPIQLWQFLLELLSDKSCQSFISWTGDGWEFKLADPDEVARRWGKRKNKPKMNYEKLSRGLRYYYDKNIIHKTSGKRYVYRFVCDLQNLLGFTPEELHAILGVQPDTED
Particulars: protein: recombinant; tags: N-terminal GST; dsDNA, one strand shown. Summed up:
as §1

A further test concerns the target T9, SPDEF (Homo sapiens, UniProt O95238 1-335).
T9 sequence: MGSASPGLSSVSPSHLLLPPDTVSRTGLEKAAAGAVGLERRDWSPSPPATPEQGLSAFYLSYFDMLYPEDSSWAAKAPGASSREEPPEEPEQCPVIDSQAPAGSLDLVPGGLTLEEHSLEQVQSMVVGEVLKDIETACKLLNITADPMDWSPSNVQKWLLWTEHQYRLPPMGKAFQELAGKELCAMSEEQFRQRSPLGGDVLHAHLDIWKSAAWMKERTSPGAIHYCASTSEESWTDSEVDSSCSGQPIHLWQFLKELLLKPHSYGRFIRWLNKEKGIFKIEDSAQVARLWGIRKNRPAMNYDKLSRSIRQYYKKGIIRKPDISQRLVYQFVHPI
Particulars: protein: recombinant; tags: N-terminal GST; dsDNA, one strand shown. In outline: as §1

A further test deals with T10, ETV7 (Homo sapiens, UniProt Q9Y603 1-341).
T10 sequence: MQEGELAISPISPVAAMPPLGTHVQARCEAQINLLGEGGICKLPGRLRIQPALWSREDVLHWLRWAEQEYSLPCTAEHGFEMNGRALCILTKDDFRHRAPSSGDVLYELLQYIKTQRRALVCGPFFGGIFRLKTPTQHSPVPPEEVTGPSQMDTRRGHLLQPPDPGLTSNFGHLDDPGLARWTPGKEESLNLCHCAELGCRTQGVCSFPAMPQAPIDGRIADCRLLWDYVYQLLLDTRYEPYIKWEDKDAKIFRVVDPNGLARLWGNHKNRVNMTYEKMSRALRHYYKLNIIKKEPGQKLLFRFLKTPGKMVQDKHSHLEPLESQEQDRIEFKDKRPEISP
As to conditions: protein: recombinant; tags: N-terminal GST; dsDNA, one strand shown. Summed up: as §1

The target in another test is T11, ELF5 (Homo sapiens, UniProt Q9UKW6-2 1-255).
T11 sequence: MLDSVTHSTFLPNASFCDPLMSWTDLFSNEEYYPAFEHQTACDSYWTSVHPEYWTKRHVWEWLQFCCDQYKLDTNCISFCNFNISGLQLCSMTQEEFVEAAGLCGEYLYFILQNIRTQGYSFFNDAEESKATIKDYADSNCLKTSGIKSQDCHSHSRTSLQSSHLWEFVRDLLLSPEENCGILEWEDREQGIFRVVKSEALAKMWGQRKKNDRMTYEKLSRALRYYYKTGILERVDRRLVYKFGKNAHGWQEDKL
Particulars: protein: recombinant; tags: N-terminal GST; dsDNA, one strand shown. In outline:
as §1

In the next test the target is T12, ETV3 (Homo sapiens, UniProt P41162-2 1-143).
T12 sequence: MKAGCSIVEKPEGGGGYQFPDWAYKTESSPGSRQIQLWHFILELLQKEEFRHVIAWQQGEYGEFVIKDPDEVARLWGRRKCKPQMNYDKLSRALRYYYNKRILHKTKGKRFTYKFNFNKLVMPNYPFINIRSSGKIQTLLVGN
Particulars: protein: recombinant; tags: N-terminal GST; dsDNA, one strand shown. Summed up: as §1

Another test addresses ETV6 (Homo sapiens, UniProt P41212 1-452). Particulars: protein: recombinant; tags: N-terminal GST; dsDNA, one strand shown. Summed up: as §1

Chain of ETV1 (P50549 whole entry): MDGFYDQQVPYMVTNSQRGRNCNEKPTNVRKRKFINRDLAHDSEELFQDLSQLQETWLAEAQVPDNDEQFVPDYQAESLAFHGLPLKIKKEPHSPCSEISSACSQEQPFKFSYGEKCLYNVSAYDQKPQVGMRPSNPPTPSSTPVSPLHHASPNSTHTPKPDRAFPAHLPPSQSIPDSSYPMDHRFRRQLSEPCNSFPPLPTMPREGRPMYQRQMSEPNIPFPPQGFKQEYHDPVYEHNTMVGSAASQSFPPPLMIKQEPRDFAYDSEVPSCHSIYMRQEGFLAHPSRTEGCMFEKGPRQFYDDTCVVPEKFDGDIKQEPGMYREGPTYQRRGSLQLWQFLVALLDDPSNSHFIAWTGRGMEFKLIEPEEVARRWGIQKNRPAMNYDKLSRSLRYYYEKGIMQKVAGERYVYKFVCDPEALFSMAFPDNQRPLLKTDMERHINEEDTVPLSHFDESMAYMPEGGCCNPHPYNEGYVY
Chain of HSF1 (Q00613 whole entry): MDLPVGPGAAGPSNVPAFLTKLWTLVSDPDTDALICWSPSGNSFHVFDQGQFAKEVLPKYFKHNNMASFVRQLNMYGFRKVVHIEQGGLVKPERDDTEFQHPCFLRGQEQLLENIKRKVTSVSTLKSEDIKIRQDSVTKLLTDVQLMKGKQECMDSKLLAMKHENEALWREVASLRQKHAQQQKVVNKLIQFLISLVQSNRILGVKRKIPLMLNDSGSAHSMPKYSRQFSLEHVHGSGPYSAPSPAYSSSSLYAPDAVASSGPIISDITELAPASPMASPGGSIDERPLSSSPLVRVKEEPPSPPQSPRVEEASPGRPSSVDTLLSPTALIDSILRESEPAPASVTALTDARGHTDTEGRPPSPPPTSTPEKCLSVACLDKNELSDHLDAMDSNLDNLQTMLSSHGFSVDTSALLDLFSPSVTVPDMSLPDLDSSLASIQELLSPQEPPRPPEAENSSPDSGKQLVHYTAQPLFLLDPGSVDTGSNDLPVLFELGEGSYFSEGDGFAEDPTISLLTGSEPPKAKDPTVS
Chain of ETV5 (P41161 whole entry): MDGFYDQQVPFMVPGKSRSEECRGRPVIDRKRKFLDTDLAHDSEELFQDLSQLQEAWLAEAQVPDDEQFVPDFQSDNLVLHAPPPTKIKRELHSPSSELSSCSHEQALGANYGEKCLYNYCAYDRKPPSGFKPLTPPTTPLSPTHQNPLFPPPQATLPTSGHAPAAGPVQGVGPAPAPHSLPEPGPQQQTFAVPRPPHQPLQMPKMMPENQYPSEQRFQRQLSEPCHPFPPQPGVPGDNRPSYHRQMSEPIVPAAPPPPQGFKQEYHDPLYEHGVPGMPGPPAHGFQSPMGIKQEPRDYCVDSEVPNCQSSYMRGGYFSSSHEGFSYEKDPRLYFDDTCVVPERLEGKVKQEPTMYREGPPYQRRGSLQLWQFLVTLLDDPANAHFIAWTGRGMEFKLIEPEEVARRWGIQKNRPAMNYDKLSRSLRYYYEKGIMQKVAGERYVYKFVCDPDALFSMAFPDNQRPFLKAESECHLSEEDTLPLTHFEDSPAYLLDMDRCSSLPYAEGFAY
Chain of ELF4 (Q99607 whole entry): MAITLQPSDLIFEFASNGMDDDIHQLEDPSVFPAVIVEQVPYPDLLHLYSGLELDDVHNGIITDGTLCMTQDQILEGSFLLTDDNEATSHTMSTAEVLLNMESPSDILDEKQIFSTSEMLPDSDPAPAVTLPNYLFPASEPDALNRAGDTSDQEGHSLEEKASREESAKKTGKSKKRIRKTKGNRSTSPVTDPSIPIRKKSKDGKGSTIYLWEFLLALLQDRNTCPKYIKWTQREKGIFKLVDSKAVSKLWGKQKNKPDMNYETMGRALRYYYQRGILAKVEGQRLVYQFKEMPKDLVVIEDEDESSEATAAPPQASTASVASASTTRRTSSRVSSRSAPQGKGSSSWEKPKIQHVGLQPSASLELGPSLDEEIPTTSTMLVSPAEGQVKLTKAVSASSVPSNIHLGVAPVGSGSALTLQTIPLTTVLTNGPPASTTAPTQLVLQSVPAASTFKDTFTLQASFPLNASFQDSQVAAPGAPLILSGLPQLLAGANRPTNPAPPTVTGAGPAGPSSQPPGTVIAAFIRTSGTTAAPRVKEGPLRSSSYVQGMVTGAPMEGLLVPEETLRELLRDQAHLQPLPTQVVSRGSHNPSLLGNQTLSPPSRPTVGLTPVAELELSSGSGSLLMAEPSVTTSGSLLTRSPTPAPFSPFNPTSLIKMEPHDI
Chain of ETV6 (P41212 whole entry): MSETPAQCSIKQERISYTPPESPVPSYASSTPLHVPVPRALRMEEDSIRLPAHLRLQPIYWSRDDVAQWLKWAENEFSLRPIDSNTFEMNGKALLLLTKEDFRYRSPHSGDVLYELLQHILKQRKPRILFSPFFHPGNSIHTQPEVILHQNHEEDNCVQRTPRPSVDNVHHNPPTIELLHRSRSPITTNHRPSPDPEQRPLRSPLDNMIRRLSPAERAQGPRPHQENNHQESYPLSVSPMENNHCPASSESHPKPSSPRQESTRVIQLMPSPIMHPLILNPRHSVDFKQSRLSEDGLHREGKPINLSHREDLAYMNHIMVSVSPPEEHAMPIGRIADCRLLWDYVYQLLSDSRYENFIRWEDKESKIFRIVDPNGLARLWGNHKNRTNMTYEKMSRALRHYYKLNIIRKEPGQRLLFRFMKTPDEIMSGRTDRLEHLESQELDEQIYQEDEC
Chain of CRX (O43186 whole entry): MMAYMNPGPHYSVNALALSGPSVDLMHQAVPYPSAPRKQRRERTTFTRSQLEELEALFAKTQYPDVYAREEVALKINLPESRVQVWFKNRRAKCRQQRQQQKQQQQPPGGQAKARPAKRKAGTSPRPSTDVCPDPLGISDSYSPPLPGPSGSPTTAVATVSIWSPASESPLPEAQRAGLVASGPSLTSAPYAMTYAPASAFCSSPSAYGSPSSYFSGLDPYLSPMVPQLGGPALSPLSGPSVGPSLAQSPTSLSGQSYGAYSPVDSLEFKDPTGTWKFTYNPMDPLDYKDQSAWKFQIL

In the case of ACAATT, the binding signal was 1.27 fold enrichment (6-mer frequency, TF over GST control) with FEV; 1.33 fold enrichment (6-mer frequency, TF over GST control) in the test with ETV5; 1.18 fold enrichment (6-mer frequency, TF over GST control) with HSF1; 1.17 fold enrichment (6-mer frequency, TF over GST control) with SPIC; 1.25 fold enrichment (6-mer frequency, TF over GST control) in the test with ELF4; 1.26 fold enrichment (6-mer frequency, TF over GST control) in the test with ELK4. Besides, the binding signal with ETV2 was 1.29 fold enrichment (6-mer frequency, TF over GST control); with ELF3, 1.35 fold enrichment (6-mer frequency, TF over GST control); with CRX, 1.13 fold enrichment (6-mer frequency, TF over GST control); in the test with ETV1, 1.24 fold enrichment (6-mer frequency, TF over GST control); in the test with ERF, 1.25 fold enrichment (6-mer frequency, TF over GST control); with ETV3L, 1.23 fold enrichment (6-mer frequency, TF over GST control). For the same sequence, the binding signal in the test with ETS2 was 1.29 fold enrichment (6-mer frequency, TF over GST control); with SPDEF, 1.13 fold enrichment (6-mer frequency, TF over GST control); with ETV7, 1.21 fold enrichment (6-mer frequency, TF over GST control); with ELF5, 1.32 fold enrichment (6-mer frequency, TF over GST control); with ETV3, 1.27 fold enrichment (6-mer frequency, TF over GST control); with ETV6, 1.25 fold enrichment (6-mer frequency, TF over GST control).
